ChEMBL document CHEMBL1201862, “PubChem BioAssay data set” (2004)
The campaign covered roughly 53,000 […]. About 4,900 (9.2%) were called active. Cut-off read from the data, not from the text of the source: active = GI50 up to about 1.1 µM and inactive = higher. The entries come from a sample that favours actives as a whole. Entries with a potency or affinity are not part of this list.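 Test compounds were applied to cells in 96-well plates for 48 hours at 5 doses. GI50 marks 50% less growth.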

Tested on: NCI-H522
Assay: NCI tumour cell line growth inhibition, 48 h

How did the GI50 turn out when CISPLATIN, CHEMBL11359 was run?
Its GI50 is 2030 nM.

How did the GI50 turn out when “cis-Bis[[(trimethylsilyl)methyl]amino]tetrachloroplatinum(IV), CHEMBL2146191” was run?
Its GI50 is 8220 nM.

Which GI50 does the source give for “[Bis(aminomethyl)tetramethylenesilane]tetrachloropaltinum(IV), CHEMBL2146189” here?
The GI50 was 2180 nM.

With “[Bis(aminomethyl)pentamethylenesilane]tetrachloropaltinum(IV), CHEMBL2146204” as the substance, how does the GI50 read?
The GI50 was 776 nM.

For “[Bis(aminomethyl)dimethylsilane]dichloroplatinum (II), CHEMBL2146201”, which GI50 is on record?
The GI50 was 4940 nM.

For “[Bis(aminomethyl)diethylsilane]tetrachloroplatinum(IV), CHEMBL2146203”, which GI50 is on record?
Its GI50 is 2650 nM.

For “[Bis(aminomethyl)tetramethylenesilane]dichloropaltinum(II), CHEMBL2146205”, which GI50 is on record?
The GI50 was 7620 nM.

How did the GI50 turn out when “mu-(1,7-nanodiamine-N,N')bis-(cis-aminedichloroplatimum (II)), CHEMBL2146215” was run?
Its GI50 is 7940 nM.

For “[Bis(aminomethyl)pentamethylenesilane]dichloropaltinum(II), CHEMBL2146202”, which GI50 is on record?
Its GI50 is 1520 nM.

“[Bis(aminomethyl)dimethylsilane]tetrachloroplatinum(IV), CHEMBL2146190” was tested. Which GI50 did it give?
Its GI50 is 1830 nM.
